{"source": "PubChem BioAssay (NCATS)", "note": "Several values for one entry are separate records, joined by “and”; a condition that tells them apart may be missing. Equal values may be shown once. Inconclusive results are not listed. Activity calls are given as the source filed them. The call rests on the fitted dose curve; in most records, active means well fitted curve in the direction sought with a large enough effect; inconclusive means small, poorly fitted or top-dose-only effect, or another doubt; inactive means no such curve, though single readings can be large or run the other way.", "data": [{"target": "Hexokinase-4 (Homo sapiens) + Glucokinase regulatory protein (Homo sapiens) (UniProt P35557+Q14397)", "sequence (P35557 whole entry, looked up)": "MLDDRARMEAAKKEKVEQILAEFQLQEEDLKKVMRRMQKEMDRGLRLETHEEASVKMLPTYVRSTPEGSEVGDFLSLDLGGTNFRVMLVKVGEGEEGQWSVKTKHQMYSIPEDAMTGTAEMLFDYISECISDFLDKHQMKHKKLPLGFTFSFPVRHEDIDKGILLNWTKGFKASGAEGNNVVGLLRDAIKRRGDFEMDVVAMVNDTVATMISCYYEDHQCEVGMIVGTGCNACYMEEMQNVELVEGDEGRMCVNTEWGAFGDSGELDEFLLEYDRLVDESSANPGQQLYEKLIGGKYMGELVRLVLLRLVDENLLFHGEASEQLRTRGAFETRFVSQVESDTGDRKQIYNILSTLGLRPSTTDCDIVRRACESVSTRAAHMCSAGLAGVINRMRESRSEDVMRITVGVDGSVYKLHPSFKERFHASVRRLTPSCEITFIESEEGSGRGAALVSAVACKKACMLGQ", "sequence (Q14397 whole entry, looked up)": "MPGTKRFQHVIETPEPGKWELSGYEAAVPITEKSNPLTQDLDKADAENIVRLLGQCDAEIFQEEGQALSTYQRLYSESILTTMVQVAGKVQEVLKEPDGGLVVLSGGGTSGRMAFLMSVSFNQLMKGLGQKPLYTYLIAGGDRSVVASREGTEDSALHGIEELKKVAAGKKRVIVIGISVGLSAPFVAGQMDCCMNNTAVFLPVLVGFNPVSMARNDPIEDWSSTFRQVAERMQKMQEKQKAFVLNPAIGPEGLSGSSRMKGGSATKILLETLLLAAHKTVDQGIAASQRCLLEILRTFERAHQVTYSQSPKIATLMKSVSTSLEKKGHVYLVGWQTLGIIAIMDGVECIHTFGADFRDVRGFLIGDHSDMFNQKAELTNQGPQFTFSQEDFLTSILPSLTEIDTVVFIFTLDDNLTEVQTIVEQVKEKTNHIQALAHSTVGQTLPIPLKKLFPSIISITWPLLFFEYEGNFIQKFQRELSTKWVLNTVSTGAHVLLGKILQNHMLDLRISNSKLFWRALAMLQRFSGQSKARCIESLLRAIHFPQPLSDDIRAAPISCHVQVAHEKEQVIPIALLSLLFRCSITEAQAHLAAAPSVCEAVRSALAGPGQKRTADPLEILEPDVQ", "assay": "qHTS assay for inhibitors of recombinant human GCK-GKRP interaction: HTRF assay (AID 743207);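 further: 0% = DMSO with GCK present and -100% = DMSO wells lacking GCK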", "settings": "recombinant GCK-GKRP HTRF binding, 60 min, with sorbitol-6-phosphate; series mostly up to 57.5 µM; activity change, negative = inhibition: at the top concentration", "how_it_was_run": "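Titration screening format: recombinant GST-GCK and FLAG-GKRP at 5 nM, S6P at 2 uM, labelled anti-tag antibodies, 60 min at RT, dual-wavelength HTRF readout.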", "values": [{"smiles": "NC(=O)c1ncn([C@@H]2O[C@H](CO)[C@@H](O)[C@H]2O)n1", "activity change, negative = inhibition": "-7.92% (inactive)"}, {"smiles": "COc1ccc(Cl)cc1C(=O)NCCc1ccc(S(=O)(=O)NC(=O)NC2CCCCC2)cc1", "activity change, negative = inhibition": "-0.472% (inactive)"}, {"smiles": "CN(C)CCOC(C)(c1ccccc1)c1ccccn1", "note": "(centres undefined)", "activity change, negative = inhibition": "9.26% (inactive)"}, {"smiles": "CC1=C(/C=C/C(C)=C/C=C/C(C)=C/C(=O)O)C(C)(C)CCC1", "activity change, negative = inhibition": "-5.61% (inactive)"}, {"smiles": "C[C@]12C[C@H](O)[C@H]3[C@@H](CCC4=CC(=O)CC[C@@]43C)[C@@H]1CC[C@@H]2C(=O)CO", "activity change, negative = inhibition": "10.3% (inactive)"}, {"smiles": "COC(=O)C1=C(C)NC(C)=C(C(=O)OC)C1c1ccccc1[N+](=O)[O-]", "activity change, negative = inhibition": "9.05% (inactive)"}, {"smiles": "CNC(=O)Oc1ccc2c(c1)[C@]1(C)CCN(C)[C@@H]1N2C", "activity change, negative = inhibition": "9.61% (inactive)"}, {"smiles": "CC(CN1c2ccccc2Sc2ccccc21)N(C)C", "note": "(centres undefined)", "activity change, negative = inhibition": "1.23% (inactive)"}]}, {"tested_on": "not listed separately", "assay": "qHTS Assay for Identifying Gametocytocidal Compounds (AID 743244);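 further: on the % scale 0 is the no-effect control and ±100 the full control effect; actives lower the fluorescent signal which means gametocytes are killed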", "settings": "P. falciparum 3D7 stage III-V gametocytes, alamarBlue, 72 h; max response: stronger effect = lower value", "how_it_was_run": "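In this qHTS viability screen, late-stage 3D7 gametocytes are incubated with compound for 72 h, then with alamarBlue for 24 h; reduced resorufin fluorescence marks killing.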", "values": [{"smiles": "NC(=O)c1ncn([C@@H]2O[C@H](CO)[C@@H](O)[C@H]2O)n1", "max response": "-2.06% (inactive) and 29.2% (inactive)"}, {"smiles": "Cc1c(O)cccc1C(=O)N[C@@H](CSc1ccccc1)[C@H](O)CN1C[C@H]2CCCC[C@H]2C[C@H]1C(=O)NC(C)(C)C", "max response": "0.0084% (inactive)"}, {"smiles": "CC(O)COc1ccccc1", "note": "(centres undefined)", "max response": "8.99% (inactive)"}, {"smiles": "CCCCC(CC)COC(=O)c1ccccc1O", "note": "(centres undefined)", "max response": "10.2% (inactive)"}, {"smiles": "NCCNCCNCCNCCN", "max response": "-2.7% (inactive)"}, {"smiles": "O=S(=O)(O)NC1CCCCC1", "max response": "-6.77% (inactive)"}, {"smiles": "CC1=C(/C=C/C(C)=C/C=C/C(C)=C/C(=O)O)C(C)(C)CCC1", "max response": "12.7% (inactive) and 23.7% (inactive)"}, {"smiles": "NCCNCCNCCN", "max response": "-8.14% (inactive)"}, {"smiles": "C[C@]12CC[C@@H]3c4ccc(O)cc4CC[C@H]3[C@@H]1CCC2=O", "max response": "-6.45% (inactive) and 30.5% (inactive)"}, {"smiles": "COc1ccccc1O", "max response": "-0.65% (inactive)"}, {"smiles": "Cc1cc2nc3c(=O)[nH]c(=O)nc-3n(C[C@H](O)[C@H](O)[C@H](O)CO)c2cc1C", "max response": "33.2% (inactive) and 6.89% (inactive)"}, {"smiles": "C[C@]12C[C@H](O)[C@H]3[C@@H](CCC4=CC(=O)CC[C@@]43C)[C@@H]1CC[C@@H]2C(=O)CO", "max response": "-3.84% (inactive) and -1.24% (inactive)"}, {"smiles": "COC(=O)C1=C(C)NC(C)=C(C(=O)OC)C1c1ccccc1[N+](=O)[O-]", "max response": "13.4% (inactive) and 13.1% (inactive)"}, {"smiles": "Cc1cc(CC(=O)O)n(C)c1C(=O)c1ccc(Cl)cc1", "max response": "5.09% (inactive) and -10.7% (inactive)"}, {"smiles": "CCCc1c(OCCCCc2nn[nH]n2)ccc(C(C)=O)c1O", "max response": "-10.5% (inactive)"}, {"smiles": "CCCCOC(=O)c1ccc(O)cc1", "max response": "0.124% (inactive)"}, {"smiles": "CC12CCC(CC1)C(C)(C)O2", "max response": "7.91% (inactive)"}, {"smiles": "[Cl][In]([Cl])[Cl]", "max response": "-7.04% (inactive) and -5.36% (inactive)"}, {"smiles": "O=C1O[C@H]([C@@H](O)CO)C(O)=C1O", "max response": "-4.25% (inactive) and 24.7% (inactive)"}, {"smiles": "O=C1c2c(O)cccc2Cc2cccc(O)c21", "max response": "12% (inactive)"}, {"smiles": "CCCCCCCCCCCCOS(=O)(=O)O", "max response": "14.3% (inactive)"}]}]}
